Assay outcomes: PubChem BioAssay, National Center for Advancing Translational Sciences (NCATS)
Sampled rows, rich in hits. Any-hit rate of the full collection: about 2.9%.
IP6K1 inhibitor – IP6K1 kinase inhibition | Q92551 | IP6K1 kinase, ADP-Glo luminescence, 2 h; hits give low values | activity change, % (series mostly up to about 58 µM) | hit rate 0.81% among 140,000 | AID 1645851; in the data active means activity change below about -25%; further: on the % scale 0 is the no-effect control and ±100 the full control effect
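ADP-Glo luminescence measures ADP made by human IP6K1 during a 2 h RT reaction with ATP/IP6 (mix at 1.3 mM/130 uM); top library doses 57.5 and 19.1 uM final.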
KDM5B inh – inhibitors of human KDM5B histone demethylase | Q9UGL1 | KDM5B demethylase, FDH-coupled NADH fluorescence (FDH is formaldehyde dehydrogenase) | Potency, µM (top dose mostly 57.7 µM), most hits filed as inhibitors | hit rate 2.6% among 220,000; further: potency means the concentration at half of the fitted maximal effect; 0% is about no effect; nearly all actives have a fitted effect of over 70% in size
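Coupled FDH/NAD⁺ fluorescence readout. KDM5BΔAP 200 nM final; compound titration, 10 min RT preincubation; substrate mix 12.5 µM H3K4me3, 25 µM 2-OG, 50 µM Fe(II), 100 µM ascorbate, 0.25 mM NAD⁺, 0.25 U/mL FDH; ΔRFU over 30 min.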
HEK293 viab – cell viability loss counter-screen. HEK-293-SNCA-luc viability, GF-AFC fluorescence, 24 h. Potency, µM (top dose mostly 57.1 µM), inactives show at the highest dose activity change, negative = cytotoxicity, most hits filed as cytotoxic. hit rate 0.12% among 150,000;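 further: potency means the concentration at half of the fitted maximal effect; 0% = DMSO-treated cells and -100% = medium-only wells without cells; nearly all actives have a fitted effect of over 30% in size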
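HEK-293-SNCA-luc cells (1500/well) plated 24 h, then exposed 24 h to a dilution series; GF-AFC added 30 min at 37C, fluorescence 405/540 nm; normalised to medium-only and DMSO wells, Hill fit.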
SNCA expr inh – inhibitors of alpha-synuclein (SNCA) gene expression; HEK-293 SNCA-luciferase knock-in, luminescence, 24 h; Potency, µM (highest dose often 57.2 µM), without a hit: top-dose activity change, negative = inhibition, actives largely listed as inhibitors; hit rate 0.17% among 140,000;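 further: potency means the concentration at half of the fitted maximal effect; plate controls were DMSO cells for no effect and cell-free wells for full effect; nearly all actives have a fitted effect of over 45% in size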
IP6K1 conf – confirmation of human IP6K1 inhibitors | shares compounds with IP6K1 inhibitor | recombinant IP6K1 kinase, ADP-Glo luminescence, 2 h | Potency, µM (top dose mostly 49 µM), for inactives: top-dose activity change, negative = inhibition, actives largely listed as inhibitors | hit rate 13% among 1,200 | AID 1645852; further: potency means the concentration at half of the fitted maximal effect; on the % scale 0 is the no-effect control and ±100 the full control effect; nearly all actives have a fitted effect of over 65% in size
An asterisk follows results filed as active; i = inactive; ? = inconclusive; . = no result given; [ ] = remark or other dose. Unless noted, the call rests on the fitted dose curve; in most records, active means well fitted curve in the direction sought with a large enough effect; inconclusive means small, poorly fitted or top-dose-only effect, or another doubt; inactive means no such curve, though single readings can be large; an effect the other way counts as inactive or inconclusive.

SMILES	IP6K1 inhibitor	KDM5B inh	HEK293 viab	SNCA expr inh	IP6K1 conf
COc1ccccc1CC(=O)NC1CCN(c2cc(C(F)(F)F)nc(C)n2)CC1	-7	i	0%	1%	.
NS(=O)(=O)c1ccc(Nc2nc(OCC3CCCCC3)c3[nH]cnc3n2)cc1	-47*	.	?	11%	4.1µM*
O=C(Nc1ccc2oc(-c3ccccc3F)nc2c1)c1ccccc1Cl	-49*	?	-15%	-4%	?
CNc1ccnc(N2CCC(N3CCCC(C(=O)N4CCCC4)C3)CC2)n1 (centres undefined)	-9	?	-1%	17%	.
CCn1c2ccccc2c2cc(CN3CCN(Cc4ccccc4C)CC3)ccc21	-28*	?	0%	10%	5%
COc1ccc(OC)c(CN2CCNc3cc(-c4ccnc(C)c4)ncc3C2)c1	-27*	i	-20%[87.6 µM]	45%[87.6 µM]	3%
CCc1noc(-c2cccn3c(CNC(=O)c4ccc(OC)cc4)nnc23)n1	8	?	-17%	7%	.
Cc1ccc(CNc2nc(-c3ccccc3C(F)(F)F)nc3ccccc23)s1	.	.	.	.	-7%
O=C(Nc1ccc(N2CCN(c3ccc(F)cc3)CC2)c(C(=O)O)c1)c1cccs1	-27*	i	13%	-17%	?
O=C(CCc1ccccc1)N1CCC2(CC1)CC(N(Cc1ccccc1)C1CC1)CCO2 (centres undefined)	-27*	i	2%	-9%	-14%
O=S(=O)(Cc1ccc2c(c1)OCO2)c1ccc2ccccc2c1	.	i	.	.	.
Cc1ccc(C(=O)N2CCC(Cc3nc(C(C)C)no3)CC2)cc1C	-27*	i	-17%	?	-8%
Cc1nnsc1C(=O)Oc1ccc(C#N)cc1	-20	?	-10%	8%	.
CN1CCN(c2cc(=O)c3ccnc(-c4ccc(Cl)cc4)c3o2)CC1	-32*	35µM*	-5%[87.6 µM]	6%[87.6 µM]	?
C=CCNC(=O)N[C@H]1[C@H](O)[C@@H](Sc2ccccc2)[C@@H]2OC[C@H]1O2	-1	i	-1%[87.6 µM]	-23%[87.6 µM]	.
CC(C)c1noc(-c2cccn3c(CNC(=O)CC4CCCCC4)nnc23)n1	19	?	7%	24%	.
COc1ccc(S(=O)(=O)N(CC(=O)NCc2ccccc2)c2ccc(C)cc2)cc1OC	-26*	i	?	-27%	-4%
Cc1cccc(N2C(=O)CSC23C(=O)N(CC(=O)Nc2cccc(Cl)c2)c2ccccc23)c1 (centres undefined)	11	i	?	?	.
COc1ccc2[nH]cc(CCNc3ccnc(-c4ccc5c(c4)OCO5)n3)c2c1	.	.	?	-8%	.
O=C(Nc1cccn2nc(C3CCC3)nc12)c1ccc(F)cc1	13	i	8%	-1%	.
COC1CCN(c2cc(-c3cccc(C(F)(F)F)c3)nc3c(C)noc23)CC1	3	i	1%[87.6 µM]	?	.
O=C(NCc1ccc(-c2cnc3c(Oc4ccccc4)nccn23)cc1)c1cccc(O)c1	-11	?	-4%[87.6 µM]	-4%[87.6 µM]	.
Cc1oc(-c2ccc(C(=O)NCc3ccc(N(C)C)cc3)cc2)nc1COc1ccccc1	-25*	?	-6%	15%	-10%
O=[N+]([O-])c1cc(S(=O)(=O)Nc2cccc(Cl)c2)ccc1N/N=C/c1ccc(F)cc1	.	i	.	.	.
COc1ccccc1-c1ccc(C(=O)N2CCCC[C@H](N(C)C)C2)cc1	-31*	?	?	-8%	21%
SMILES	IP6K1 inhibitor	KDM5B inh	HEK293 viab	SNCA expr inh	IP6K1 conf
CC(C)c1noc(-c2ccn3c(CNC(=O)c4ccccc4)nnc3c2)n1	-7	i	4%	-13%	.
Cc1nn2c(c1-c1ccccc1C(C)C)N(Cc1ccc(C(=O)O)cc1)CCC2	26	i	1%[87.6 µM]	-11%[87.6 µM]	.
CCOc1ccc2c(n1)CCN(C(=O)Cc1ccccc1)C2	-10	i	-9%[12.5 µM]	29%	.
Cc1cc(C)cc(OC(=O)c2snnc2C)c1	-35*	?	3%	-5%	-12%
COc1ccc(CNC(=O)Cn2c(=O)cc(C)c3c(C)nn(-c4cccc(Cl)c4C)c32)cc1	16	i	1%	-19%	.
COc1ccc(C2Cn3cnc(-c4nc(-c5ccc(OC)c(OC)c5)no4)c3CO2)cc1 (centres undefined)	6	i	-10%	0%	.
Cc1cnc(Nc2ccc(F)cc2Cl)nc1-c1c[nH]c(C(=O)NC(CO)c2cccc(Cl)c2)c1 (centres undefined)	-42*	.	-27%	.	9.2µM*
Cc1cccc(-n2c(C)nc3cc(C(=O)NC4CCCCCC4)ccc32)c1	6	i	-17%	21%	.
CCN1/C(=C/C=C/c2sc3ccccc3[n+]2CC)Sc2ccccc21	-36*	.	0%[12.5 µM]	-76%[17 µM]	?
